Assay [1] is described as follows: qHTS assay for small molecule agonists of the p53 signaling pathway (AID 651631; calls by dose curve; also: nearly all actives have a fitted effect of over 15% in size; also: potency is read from the fitted curve at half-maximal effect). A digest of the protocol:
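We treat p53RE-bla HCT-116 cells with compounds for 16 h at 37 °C, add LiveBLAzer B/G FRET substrate for 2 h at room temperature, and measure fluorescence intensity.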
Background: qHTS replaces the single test concentration by a dilution series.

Assay [2] can be described thus: qHTS assay for small molecules that induce genotoxicity in human embryonic kidney cells expressing luciferase-tagged ATAD5 (AID 651632). Also: nearly all actives have a fitted effect of over 15% in size. The procedure, abridged:
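HEK293T cells carrying luciferase-tagged ATAD5 were given compound or DMSO vehicle and incubated 16 hr at 37C, 5% CO2. Luciferase activity was read after 30 min at room temperature with Amplite; a rise signals genotoxic stress.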

Assay [3] in a line: qHTS assay for small molecule agonists of the p53 signaling pathway - cell viability (AID 651633; calls by dose curve;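 also: p53RE-bla HCT reporter cells with a stable beta-lactamase p53 reporter; series mostly up to about 83 µM; nearly all actives have a fitted effect of over 30% in size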). A digest of the protocol: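 Viability counter-read: CellTiter-Glo luminescence (30 min, room temperature) in the same p53RE-bla plates. These plates had been exposed to compounds for 16 h at 37 C.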
Assay [4] in a line: qHTS assay for small molecules that induce genotoxicity in human embryonic kidney cells expressing luciferase-tagged ATAD5 - cell viability (AID 651634; calls by dose curve; also: nearly all actives have a fitted effect of over 25% in size). The procedure, abridged:
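HEK293T cells carrying luciferase-tagged ATAD5, 2,000 cells/well, exposed to compound for 15.5 hr at 37C. Viability read as live-cell protease activity by CellTiter-Fluor fluorescence after 30 min at 37C.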

A short description of assay [5]: qHTS assay for small molecule disruptors of the mitochondrial membrane potential - cell viability (AID 720634; calls by dose curve;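 also: human HepG2 liver cancer cells; series mostly up to about 83 µM; nearly all actives have a fitted effect of over 20% in size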). The procedure, abridged:
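HepG2 cells, 2,000 per well, attached overnight, then treated 1 hr at 37 C, 5% CO2. Viability read as ATP by CellTiter-Glo luminescence after 30 min at room temperature. Read in the same wells as the m-MPI membrane-potential dye assay.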

Assay [6] in a line: qHTS assay for small molecule disruptors of the mitochondrial membrane potential (AID 720635). The procedure, abridged: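 Mitochondrial membrane potential tracked with Mito-MPS dye, red aggregates (ex 540/em 590 nm) against green monomers (ex 490/em 535 nm). Compound treatment 1 hr at 37C, dye 30 min in HepG2.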
Assay [7] can be described thus: qHTS assay to test for compound auto fluorescence at 590 nm (red) in HepG2 cells (AID 720674). A digest of the protocol:
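1 hr compound incubation on HepG2 cells, 37 C, 5% CO2; plate read ex 540 nm / em 590 nm; intensities reported as Rose Bengal sodium equivalents.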

Assay [8] in a line: qHTS assay to test for compound auto fluorescence at 535 nm (green) in HepG2 cells (AID 720675).
Assay [9] is described as follows: qHTS assay to test for compound auto fluorescence at 460 nm (blue) in HEK293 cells (AID 720678). A digest of the protocol:
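Blue-channel (Ex/Em 405/460 nm) intensity measured in HEK293 cultures after overnight compound exposure at 37C; signal expressed relative to triamterene. Cells plated 2,000 per well in 10% dialyzed FBS medium and allowed 4-5 hr to attach.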

Assay [10] can be described thus: qHTS assay to test for compound auto fluorescence at 590 nm (red) in HEK293 cells (AID 720679). The procedure, abridged: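 Red-channel autofluorescence (Ex/Em 540/590 nm; Rose Bengal sodium reference) was measured after overnight 37C, 5% CO2 exposure of attached HEK293 cells, 2,000 per well in medium with 10% dialyzed FBS.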
Assay [11] can be described thus: qHTS assay to test for compound auto fluorescence at 535 nm (green) in HEK293 cells (AID 720680).
A short description of assay [12]: qHTS assay to test for compound auto fluorescence at 590 nm (red) in HEK293 cell free culture (AID 720683). The procedure, abridged:
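Red-channel autofluorescence of compounds in culture medium (DMEM, 10% FBS), no cells, measured at 540/590 nm. Rose Bengal sodium is the reference fluorophore for equivalence.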

Assay [13] in a line: qHTS assay to test for compound auto fluorescence at 590 nm (red) in HepG2 cell free culture (AID 720684). The procedure, abridged:
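Steps: dispense MEM/10% FBS medium, no cells; pin compound or DMSO vehicle; read red channel, Ex/Em 540/590 nm. Output given as Rose Bengal sodium equivalents.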

The nature of assay [14]: qHTS assay to test for compound auto fluorescence at 535 nm (green) in HepG2 cell free culture (AID 720686).
Assay [15] can be described thus: qHTS assay to test for compound auto fluorescence at 460 nm (blue) in HepG2 cells (AID 720687). A digest of the protocol:
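Blue-channel autofluorescence (Ex/Em 405/460 nm, triamterene-equivalent) was measured after 1 hr compound exposure at 37 C, 5% CO2. Cells were HepG2, plated overnight at 37 C in MEM plus 10% FBS.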

The target of assay [16] is Glucocorticoid receptor (Homo sapiens) (UniProt P04150). As to the kind of experiment: qHTS assay to identify small molecule agonists of the glucocorticoid receptor (GR) signaling pathway (AID 720691; active = well fitted activation curve with a large enough effect in the signal ratio in the repeat runs, not every such curve was filed as active; the % refers to the signal ratio). A digest of the protocol:
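GR-bla HeLa cells carrying a GRE-driven beta-lactamase reporter, exposed to compounds for 18 h at 37 C. Reporter activation read as fluorescence after 2 h with LiveBLAzer B/G FRET substrate at room temperature.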

Assay [17] has the same target. Description: qHTS assay to identify small molecule antagonists of the glucocorticoid receptor (GR) signaling pathway (AID 720692; active = well fitted inhibition curve with a large enough effect in the signal ratio in the repeat runs, not every such curve was filed as active; the % refers to the signal ratio). A digest of the protocol:
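GR-bla HeLa cells carrying a GRE-driven beta-lactamase reporter received compound after 4 h plating, then dexamethasone (5 nM final). After 18 h at 37C, the FRET substrate was loaded for 2 h at room temperature and fluorescence read.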

A short description of assay [18]: qHTS assay to test for compound auto fluorescence at 535 nm (green) in HEK293 cell free culture (AID 720682). The procedure, abridged: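 Green-channel intensity (Ex/Em 485/535 nm) was recorded from compound-treated wells containing only DMEM with 10% FBS. Fluorescein provided the equivalency standard.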
A short description of assay [19]: qHTS assay to test for compound auto fluorescence at 460 nm (blue) in HepG2 cell free culture (AID 720685). The procedure, abridged:
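Compound (23 nL) or DMSO pinned into cell-free MEM with 10% FBS; blue fluorescence read at 405/460 nm excitation/emission, expressed as auto-fluorescence equivalency to triamterene.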

Assay [20] is described as follows: qHTS assay to test for compound auto fluorescence at 460 nm (blue) in HEK293 cell free culture (AID 720681). The procedure, abridged: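 Blue fluorescence (Ex 405/Em 460 nm, triamterene-equivalent) was read immediately after pin transfer of compound or DMSO into medium (DMEM, 10% FBS) without cells.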

Unmarked numbers belong to inactive results. Records with an inconclusive call do not appear. The source made the active and inactive calls. Unless noted, calls follow the shape of the dose curve; as a rule, active = well fitted curve in the direction sought with a large enough effect in the repeat runs; inconclusive = weak or mixed curves; inactive = no such curve, though single readings can be large; an effect the other way counts as inactive or inconclusive.

Results on eight compounds are retold here after PubChem BioAssay (Tox21).
% is scaled to controls: 0 for no effect and ±100 for the full control effect.

Sequence of Glucocorticoid receptor (Homo sapiens) (P04150 whole entry, looked up): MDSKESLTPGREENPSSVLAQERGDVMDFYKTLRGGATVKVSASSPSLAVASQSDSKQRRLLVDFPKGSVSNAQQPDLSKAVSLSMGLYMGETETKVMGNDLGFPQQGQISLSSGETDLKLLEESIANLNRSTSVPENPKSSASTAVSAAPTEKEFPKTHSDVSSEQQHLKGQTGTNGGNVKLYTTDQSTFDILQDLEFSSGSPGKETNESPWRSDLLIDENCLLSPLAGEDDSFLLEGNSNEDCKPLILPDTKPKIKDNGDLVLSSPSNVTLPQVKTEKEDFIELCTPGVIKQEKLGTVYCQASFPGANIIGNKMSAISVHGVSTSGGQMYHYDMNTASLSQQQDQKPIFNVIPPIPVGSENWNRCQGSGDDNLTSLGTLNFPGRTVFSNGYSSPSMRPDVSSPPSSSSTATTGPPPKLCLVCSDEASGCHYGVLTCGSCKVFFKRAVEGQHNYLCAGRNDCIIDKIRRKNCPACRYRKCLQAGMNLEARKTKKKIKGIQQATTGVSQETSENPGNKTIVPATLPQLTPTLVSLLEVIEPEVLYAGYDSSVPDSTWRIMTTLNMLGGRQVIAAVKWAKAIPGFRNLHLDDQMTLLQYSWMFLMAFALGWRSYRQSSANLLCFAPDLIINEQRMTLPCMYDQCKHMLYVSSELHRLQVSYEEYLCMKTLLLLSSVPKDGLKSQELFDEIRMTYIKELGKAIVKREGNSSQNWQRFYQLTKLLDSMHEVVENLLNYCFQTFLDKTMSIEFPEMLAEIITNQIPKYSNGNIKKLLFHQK

Turning to `N=C(N=C(N)N)N1CCOCC1`, the Potency entry in assay [1], in assay [2], in assay [3], in [4], in assay [5] and in assay [6] was “inactive” in each case. The Potency result in assay [16] and in assay [17] was “inactive” each time. The fluorescence, relative to Rose Bengal in [7] is 0.372% [at 18.6 µM]. The fluorescence, % of fluorescein control was -0.084% [at 18.6 µM] in assay [8] and -0.0914% [at 18.6 µM] in [14]. Besides, the fluorescence, % of triamterene in assay [9] is -0.223% [at 18.6 µM]. Further, the fluorescence, % of fluorescent control in [10] was 0.0856% [at 18.6 µM]; in assay [12] it was 0.292% [at 18.6 µM]; in [15] it was 0.133% [at 18.6 µM]. Also, in assay [11], the fluorescence, % of fluorescein is -0.0392% [at 18.6 µM]. In addition, the fluorescence, % of Rose Bengal in assay [13] was 0.0286% [at 18.6 µM].
Regarding `CC[C@]12CCCN3CCc4c(n(c5ccccc45)C(=O)C1)[C@@H]32`, the Potency in assay [1] is 2540 nM (active). The Potency result in assay [2], in assay [3], in [4], in assay [5] and in assay [6] was “inactive” throughout. The fluorescence, relative to Rose Bengal in [7] was -0.674% [at 18.6 µM]. For the same compound, the fluorescence, % of fluorescein control in assay [8] is 0.0406% [at 18.6 µM]. Besides, the fluorescence, % of triamterene in assay [9] is 0.0203% [at 18.6 µM]. In addition, the fluorescence, % of fluorescent control in assay [10] was 0.0084% [at 18.6 µM]; in assay [12], -0.702% [at 18.6 µM]; in [19], 0.043% [at 18.6 µM]; in assay [15], -0.0508% [at 18.6 µM]. In addition, the fluorescence, % of fluorescein in assay [11] was 0.0475% [at 18.6 µM]. Besides, the activity change in [18] was 0.026% [at 18.6 µM]. Further, the fluorescence, % of Rose Bengal in [13] is 0.0021% [at 18.6 µM].
Take `Cc1cccc(C(C)(C)C)c1O`: the Potency entry in assay [1], in assay [2], in assay [3], in assay [4], in [5] and in [6] was “inactive” throughout. In addition, the Potency result in assay [20], in assay [19], in [15], in assay [16] and in assay [17] was “inactive” throughout. Further, the result in assay [7], in [8], in assay [10], in assay [11], in assay [18] and in assay [13] was inactive. Also, in [14], the compound was classed as inactive.
Consider `CCCCCCOC(=O)CCC`, for which the Potency result in assay [1], in [2], in assay [3], in assay [4], in assay [5] and in assay [6] was “inactive” throughout. The Potency result in [20] and in [15] was “inactive” in each case. Besides, the compound was classed as inactive in [7], in assay [8], in [10], in assay [11], in assay [12] and in assay [13]. Also, the compound was called inactive in assay [14].
In the case of `CCOC(=O)CC(=O)c1cc(F)c(Cl)nc1Cl`, the Potency entry in assay [1], in assay [2], in assay [3], in assay [4], in [5] and in [6] was “inactive” throughout. For the same compound, the Potency entry in [9], in assay [20], in [16] and in [17] was “inactive” throughout. Further, the outcome in assay [7], in assay [8], in assay [10], in assay [11], in assay [18] and in assay [12] was inactive. The result in [13] and in [14] was inactive.
As to `OCC1CC2CC1C1CCC(CO)C21` (stereo not drawn), the Potency entry in assay [1], in assay [2], in [3], in assay [4], in [5] and in assay [6] was “inactive” throughout. In addition, the Potency result in [9] was “inactive”. Further, the call in [7], in [8], in assay [10], in assay [11], in assay [18] and in assay [12] was inactive. Besides, the compound was called inactive in [13] and in assay [14].
As to `CCCCOC(O)CC` (stereo not drawn), the Potency result in assay [1], in [2], in assay [3], in assay [4], in assay [5] and in assay [6] was “inactive” throughout. The Potency result in assay [9], in assay [19], in assay [15], in assay [16] and in assay [17] was “inactive” throughout. Moreover, the outcome in assay [7], in assay [8], in [11], in [18], in assay [12] and in [13] was inactive. The compound was called inactive in assay [14].
As for `O=c1c2ccccc2nnn1CCl`, the Potency entry in assay [1], in [2], in [3], in assay [4], in assay [5] and in assay [6] was “inactive” in each case. Also, the Potency entry in [9], in assay [20], in [19], in [15], in assay [16] and in assay [17] was “inactive” throughout. The compound was classed as inactive in [7], in assay [8], in [12] and in [13].
